Screening data as filed in PubChem BioAssay.
KB-3-1 tox: kills parental KB-3-1 adenocarcinoma cells | KB-3-1 viability, CellTiter-Glo ATP luminescence, 72 h | Potency, µM (top dose mostly 46.1 µM), hits mostly cytotoxic | 400,000 compounds, 1.4% hits | AID 1347075; also: % is scaled to controls: 0 for no effect and ±100 for the full control effect; nearly all actives have a fitted effect of over 60% in size
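Cytotoxicity measured as CellTiter-Glo luminescence after 72 h at 37 C. Compound titrations were pinned onto drug-naive KB-3-1 parental adenocarcinoma cells grown in DMEM with 10% FBS, and normalized data fitted to concentration-response curves.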
KB-V1 cytotox: KB-V1 MDR subline cytotoxicity. AID 1347076. KB-V1 MDR cells viability, CellTiter-Glo, 72 h. Potency, µM (series often up to 46.1 µM), most hits filed as cytotoxic. 400,000 compounds, 3.4% hits; also: % is scaled to controls: 0 for no effect and ±100 for the full control effect; nearly all actives have a fitted effect of over 60% in size
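In this primary screen, KB-V1 cells overexpressing P-gp are incubated with library compounds (lowest to highest concentration) for 72 h at 37 degrees C before a luminescent ATP viability read.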
HT1080 IDH1KD tx: HT-1080 IDH1 knockdown cell toxicity (counter line) | HT-1080 IDH1 knockdown viability, ATP luminescence, 48 h | Potency, µM (doses to about 46.1 µM), inactives show at the top dose activity, negative = toxicity, actives largely listed as cytotoxic | 360,000 compounds, 2% hits | AID 686971;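 also: 0% = DMSO wells and -100% = cell-free medium wells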
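Assay cells: HT-1080 with IDH1 knockdown, 750 per well, RPMI/5% FBS. Exposure: 48 h at 37 °C following 2 h pre-incubation. Read: CellTiter-Glo luminescence; fitted concentration-response, curve class assigned.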
HT1080-NT tox: kills 2HG-producing HT-1080-NT fibrosarcoma cells; HT-1080-NT fibrosarcoma viability, CellTiter-Glo ATP luminescence, 48 h; AID 686970; Potency, µM (top dose mostly 46.1 µM), for inactives: at the highest dose activity, negative = less viability, most hits filed as cytotoxic; 360,000 compounds, 1.6% hits;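 also: NT is the 2HG producing partner of a matched IDH1 knockdown line; 0% = DMSO-treated cells and -100% = media-only wells without cells; nearly all actives have a fitted effect of over 55% in size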
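Luminescent CellTiter-Glo readout after 48 hours of compound exposure at 37 degrees C defined viability of HT-1080-NT cells. Activity was normalized to DMSO wells and cell-free media wells; concentration-response curves were fitted and assigned curve classes.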
MCF10A rerep: induces DNA re-replication in MCF 10a normal breast cells; 350,000 compounds, 2.9% hits; MCF 10A DNA re-replication, Hoechst nuclear intensity, 48 h; Potency, µM (top dose mostly 46.1 µM), for the others: at the top dose activity, positive = re-replication, usual class: activators; also: % of control where 0% means no effect; nearly all actives have a fitted effect of over 50% in size
SW480 rerep: inducers of DNA re-replication in SW480 colon cancer cells; SW480 DNA re-replication, Hoechst DNA content imaging, 48 h; Potency, µM (titrated, usually from 46.1 µM), for inactives: at the highest dose re-replication activation, hits mostly activators; 340,000 compounds, 1.8% hits; AID 624297; also: % of control where 0% means no effect; nearly all actives have a fitted effect of over 55% in size
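Compounds, transferred as 23 nL by pin tool, were incubated with cells for 48 hr; DNA content per nucleus was then quantified by Hoechst staining and fluorescence plate imaging.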
The depositor's hits bear a star; i = inactive; ? = inconclusive; · = not tested or not shown; [ ] = dose if it differs, or a comment. An excerpt weighted towards active compounds, which were near 8% of everything screened. Calls follow the shape of the dose curve; as a rule, active = well fitted curve in the direction sought with a large enough effect; inconclusive = small, poorly fitted or top-dose-only effect, or another doubt; inactive = no such curve, though single readings can be large; an effect the other way counts as inactive or inconclusive. Potency is read from the fitted curve at half-maximal effect.

SMILES	KB-3-1 tox	KB-V1 cytotox	HT1080 IDH1KD tx	HT1080-NT tox	MCF10A rerep	SW480 rerep
COCCN1Cc2cccc(C(=O)Nc3cccc(-c4nc5ccccc5[nH]4)c3)c2C1=O	?	10.3µM*	16.4µM*	-51.7%	?	87.6%
Cc1nc2nc(C)n(CCN3CCOCC3)c(=O)c2c(-c2cccc([N+](=O)[O-])c2)c1C(=O)CCCCCCCCCCN1CCC(c2ccccc2)(c2ccccc2)CC1	?	7.31µM*	20.6µM*	?	?	0.6%
Cc1nn(-c2ccccc2)c(C)c1/C=N/NC(=O)c1cc(-c2ccc(Cl)s2)[nH]n1	2.91µM*	11.6µM*	0.891µM*	0.631µM*	3.66µM*	5.17µM*
O=S(=O)(NCCCCNS(=O)(=O)c1cccc2cccnc12)c1cccc2cccnc12	i	i	·	·	·	·
CCOc1ccc(CNS(=O)(=O)c2cc3c(cc2C)NC(=O)CO3)cc1OC	i	i	·	·	·	·
CN1C/C(=C/c2ccccc2[N+](=O)[O-])C(=O)/C(=C\c2ccccc2[N+](=O)[O-])C1	?	i	3.66µM*	2.91µM*	1.84µM*	1.16µM*
COc1ccc(C2CC(c3ccc4ccccc4c3)=NN2C(=O)CN2CCC(C(N)=O)CC2)cc1 (centres undefined)	?	i	?	?	14.1%	-1.6%
CCOc1ccc(N(CC(=O)Nc2cccc(F)c2)S(=O)(=O)c2c(C)noc2C)cc1	20.6µM*	?	?	?	?	18.4%
C[C@H](O)[C@@H]1CN2CCc3c([nH]c4ccccc34)[C@@H]2C[C@@H]1N(C)C(=O)c1ccco1	?	?	?	25.9µM*	·	·
Cc1nnc(SC(=O)N2c3ccccc3Sc3ccccc32)s1	i	?	7.08µM*	8.91µM*	2.9%	-0.7%
O=C(/C=C/c1cn(CC(O)CN2CCCCCC2)c2ccccc12)c1cccs1 (centres undefined)	?	?	20.6µM*	18.4µM*	14.6µM*	18.4µM*
N#Cc1nc(Cc2cccc3ccccc23)oc1NCC1CCCO1 (centres undefined)	i	16.4µM*	-19.4%	-11.2%	3.5%	-2.7%
COc1cc(OC)nc(Oc2ccccc2C=O)n1	i	i	?	?	16.4µM*	2.8%
CCOC(=O)C(c1ccccc1)C(Nc1ccccc1)c1ccccn1 (centres undefined)	i	?	-10.1%	5.7%	-3.4%	-13.3%
Cc1ccc(CNC(=O)c2c[nH]n3c(=O)c(Cc4ccc(Cl)cc4)c(C)nc23)cc1	i	i	·	·	·	·
Cc1ccc(-c2cnc3cc(C)nn3c2)cc1	i	?	9.6%	1.6%	2.4%	-3.5%
COc1ccc(C2c3cc(OC)c(OC)cc3CC(=O)N2c2cccc(C#N)c2)cc1 (centres undefined)	i	i	·	·	·	·
CC1(C(=O)NCc2ccco2)Cc2c(-c3ccccc3)ccnc2O1 (centres undefined)	8.2µM*	7.31µM*	?	?	·	·
CC(=O)c1cc(C#N)c(Oc2cccc(C(F)(F)F)c2)nc1C	i	i	3.4%	-0.3%	-2.4%	-3.0%
CCc1ccc(CNC(=O)c2c3c(nc4ccccc24)C(=O)N(C2CCCCC2)C3)cc1	i	13µM*	·	·	·	·
Cc1ccc(-c2cnc3c(Cl)c(C)nn3c2)cc1	?	11.6µM*	-26.1%	-7.5%	?	10.3µM*
Cc1cccc(C)c1NC(=O)c1nc(SC(C)C)ncc1Cl	i	i	·	·	·	·
COc1cc(C(CC(=O)NCc2ccccc2Cl)N2Cc3ccccc3C2=O)cc(OC)c1OC (centres undefined)	i	?	·	·	·	·
CCOC(=O)c1c(CSC(=N)N)n(-c2ccc(Br)cc2)c2cc(Br)c(OC(C)=O)cc12	i	i	-6.9%	12.9%	10.3µM*	?
COc1cc(NC(=O)c2cc3cc4ccc(C)cc4nc3o2)cc(OC)c1OC	i	i	·	·	·	·
SMILES	KB-3-1 tox	KB-V1 cytotox	HT1080 IDH1KD tx	HT1080-NT tox	MCF10A rerep	SW480 rerep
COc1cccc(Cc2nc3ccccc3nc2SCC(=O)N2CCCc3ccccc32)c1	i	i	·	·	·	·
COc1ccc(-c2csc(NC3OC(=O)c4c3ccc(OC)c4OC)n2)cc1OC (centres undefined)	i	i	2.59µM*	2.06µM*	?	17.5%
CCCCCCSc1cc(-c2nc3cnccn3c2NCCCC)ccc1OC	i	i	-7.5%	-10.8%	14.6µM*	?
CS(=O)(=O)N(Cc1ccc(Cl)cc1)c1ccc(C(=O)Nc2cccnc2)cc1	?	20.6µM*	?	-10.0%	15.6%	-1.1%
FC(F)(F)c1cccc(Oc2nc(-c3ccccc3)nnc2C(F)(F)F)c1	i	i	0.2%	-3.0%	14.6µM*	-2.2%
Cc1ccccc1-c1nc2c(c(SCc3cccc(Cl)c3)n1)Cc1c(CO)cnc(C)c1O2	i	i	·	·	·	·
COc1ccccc1-c1nc(SCC(=O)NCc2ccccc2)c2c(=O)n(C)c(=O)n(C)c2n1	i	i	·	·	·	·
Fc1cccc(/C=N/Nc2nccnc2Cl)c1	?	5.8µM*	14.6µM*	11.6µM*	-3.4%	-2.2%
Cc1nc(NC(=O)c2ccco2)sc1-c1csc(Nc2ccc(Cl)cc2Cl)n1	i	?	?	?	16.4µM*	?
CCn1c(-c2csc3ccccc23)n[nH]c1=S	18.4µM*	7.31µM*	-1.2%	-2.4%	1.0%	-3.0%
N#C/C(=C\c1ccccc1[N+](=O)[O-])C(=O)NCc1ccccc1	i	i	-15.7%	-21.7%	?	?
CN(Cc1ccccc1)C(=O)c1ccc(Nc2nc(CN)cs2)nc1	i	i	1.9%	-8.3%	·	·
CC(C)(C)n1nnnc1CN(Cc1ccc(F)cc1)Cc1ccco1	?	20.6µM*	-3.9%	-2.7%	22.2%	6.8%
CCN(CC)c1ccc(NC(=O)C2CCCN(S(=O)(=O)c3ccc4c(c3)oc(=O)n4C)C2)c(C)c1 (centres undefined)	i	?	·	·	·	·
CC1(C)CC(=O)C(N=Nc2cccc(S(=O)(=O)N3CCOCC3)c2)=C(O)C1	i	i	-7.0%	-0.9%	-4.9%	-2.2%
Cc1ccc(C(=O)COC(=O)c2cc(-c3ccc(Cl)cc3)nc3ccccc23)cc1	i	i	·	·	·	·
CCn1cc(C(=O)O)c(=O)c2cc(F)c(N3CCN(C(=O)Nc4ccccc4)CC3)cc21	i	i	-8.4%	1.3%[9.24 µM]	13.1%	0.1%
CC(c1ccco1)N(C(=O)c1cc(Cl)cc(Cl)c1)c1ccccn1 (centres undefined)	i	?	-2.5%	-8.8%	2.6%	-12.9%
COc1cccc(NC(=O)c2ccc(CN3CCc4ccccc4C3)cc2)c1	i	i	-18.2%	-10.1%	?	4.0%
O=C(NC1=NCCS1)c1ccccc1	i	i	5.0%	-2.2%	4.3%	-7.1%
Nc1c(-c2ccc3c(c2)OCCO3)oc2ccccc2c1=O	?	?	-0.3%	-16.3%	18.4µM*	20.6µM*
CC(=O)c1cccc(Nc2c3c(nc4ccccc24)CCC3)c1	1.84µM*	i	2.59µM*	5.8µM*	?	5.8µM*
